Assay outcomes from PubChem.
FadD28 binding = blocks FadD28 binding to the bisubstrate probe | inhibition, % at 12.5 µM | 0.22% of 360,000 active | AID 588549 | fluorescence polarization; in the data active = inhibition above about 8.5%, passing the limit was not always enough; inconclusive = no clear call, values can overlap the other calls
BioA inh-1 = inhibitors of Mycobacterium tuberculosis BioA enzyme. purified M. tuberculosis BioA enzyme, plate reader. inhibition, % at 9.99 µM. 0.096% of 360,000 active. AID 602481; in the data active = inhibition above about 40%; inconclusive = no clear call, values can overlap the other calls
PfHsp40 yeast = compounds rescuing yeast from Plasmodium falciparum HSP40 toxicity | S. cerevisiae expressing PfHsp40, growth rescue, ATP luminescence | growth rescue, % at 12.5 µM | 0.68% of 340,000 active; in the data active = growth rescue above about 28%, passing the limit was not always enough; inconclusive = no clear call, values can overlap the other calls;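 note: yeast W303a lacking pdr1 and pdr3 grown in galactose medium; growth measured after three days at 30 °C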
PrP 5UTR inh = inhibition of PrP 5' UTR reporter expression; inhibition, % (concentration not given with the values); 0.35% of 340,000 active; cell-based PrP 5' UTR mRNA reporter, plate reader; AID 488862; in the data active = inhibition above about 52%
TcdB inh = TcdB glycohydrolase inhibition; P18177; TcdB glycohydrolase enzymatic assay, plate reader; inhibition, % at 9.99 µM; 0.24% of 350,000 active; in the data active = inhibition above about 10%
BioA inh-2 = inhibitors of Mycobacterium tuberculosis BioA enzyme | shares compounds with BioA inh-1 | purified BioA enzyme, plate reader, dose response | max activity, % | 310 tested, under 10 active;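 note: top concentration of the dilution series was 10 µM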
Target sequence (P9WQ81 whole entry, looked up): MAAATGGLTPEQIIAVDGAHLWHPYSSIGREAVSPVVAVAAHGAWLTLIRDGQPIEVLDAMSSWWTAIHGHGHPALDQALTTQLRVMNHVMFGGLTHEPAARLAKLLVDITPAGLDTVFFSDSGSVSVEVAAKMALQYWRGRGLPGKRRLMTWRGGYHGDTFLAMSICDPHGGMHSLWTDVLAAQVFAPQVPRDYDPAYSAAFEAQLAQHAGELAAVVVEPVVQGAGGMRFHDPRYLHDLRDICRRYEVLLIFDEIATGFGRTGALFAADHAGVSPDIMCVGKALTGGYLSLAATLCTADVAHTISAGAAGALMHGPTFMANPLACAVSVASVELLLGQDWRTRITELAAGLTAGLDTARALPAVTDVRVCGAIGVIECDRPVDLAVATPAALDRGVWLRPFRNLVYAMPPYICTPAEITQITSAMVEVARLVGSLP
HepG2 cytotox = HepG2 viability loss. max activity, %. HepG2 cytotoxicity, plate reader. 310 tested, under 10 active. shares compounds with BioA inh-1
NIH3T3 tox 5 = NIH3T3 viability loss | shares compounds with BioA inh-1 | NIH3T3 cytotoxicity, plate reader | activity change, negative = cytotoxicity, % at 26 µM | 310 tested, under 10 active
Numbers stand for hits; . = inactive; ? = inconclusive; / = no result shown. Compounds with a hit are over-represented: about 1.1% of the library has one in this group of screens. Unless noted, the rule behind the calls is not given here.

SMILES	FadD28 binding	BioA inh-1	PfHsp40 yeast	PrP 5UTR inh	TcdB inh	BioA inh-2	HepG2 cytotox	NIH3T3 tox 5
O=C(N/N=C/c1c(F)cccc1Cl)C1CC1	.	.	.	.	.	/	/	/
O=c1[nH]c(N2CCN(Cc3ccc4c(c3)OCO4)CC2)nc2c1CCC2	.	76.0	.	.	/	.	.	.
CN1c2ccc(Br)cc2[C@@H]2[C@@H](CCN2S(=O)(=O)c2ccccc2F)[C@@H]1CO	/	.	/	/	.	/	/	/
C[C@@H]1CN([C@H](C)CO)C(=O)Cc2cc(NC(=O)Cn3cnnn3)ccc2O[C@H]1CN(C)Cc1ccc2c(c1)OCO2	/	62.6	/	/	.	.	.	.
O=C(C[C@@H]1C[C@H]2c3cc(NC(=O)c4cccnc4)ccc3O[C@H]2[C@@H](CO)O1)NCc1cc(F)ccc1F	/	41.2	/	/	.	.	.	.
COc1ccccc1S(=O)(=O)N1CC[C@@H]2[C@H](CO)Nc3ccc(-c4cccc(C#N)c4)cc3[C@@H]21	/	48.2	/	/	/	.	.	.
COc1cccc(CN2CC3(CN(CC4CC4)C3)c3c([nH]c4cc(OC)ccc34)[C@H]2CO)c1	/	/	/	/	.	/	/	/
COc1ccc(CC(=O)Nc2ccc(S(=O)(=O)NC(C)C)cc2)cc1	.	.	.	.	/	/	/	/
O=C(NCCc1ccccc1)[C@@H]1[C@@H](CO)[C@@H]2Cn3c(cccc3=O)[C@@H]2N1Cc1cccnc1	/	.	/	/	/	/	/	/
CCNC(=O)Nc1ccc2c(c1)C(=O)N(C)[C@@H]1CC[C@H](CC(=O)NCCOC)O[C@@H]1CO2	/	.	/	/	.	/	/	/
Cc1cc(C)n2nc(C(=O)Nc3cccnc3)nc2n1	.	65.4	.	.	/	.	.	.
Fc1ccc2[nH]c3c(NCCN4CCOCC4)ncnc3c2c1	.	54.3	.	.	/	.	?	?
Clc1ccc(CN2CCC(Cc3ccccc3)CC2)cc1	.	/	.	.	.	/	/	/
COc1cc(OC)c(OC)cc1/C=C/c1cc(C(=O)O)c2ccccc2n1	.	/	.	.	.	/	/	/
COC(=O)c1sc(N)c(C(=O)OC)c1CSc1nnc(-c2ccccc2Cl)n1C	.	58.7	.	/	/	.	.	.
CN(C)C(=O)C[C@@H]1C[C@@H]2c3cc(NC(=O)c4cccnc4)ccc3O[C@@H]2[C@@H](CO)O1	/	47.7	/	/	.	.	.	.
C[n+]1cccc2c(Br)ccc([O-])c21	.	.	.	.	.	/	/	/
CN1CCN(c2ncnc3c2[nH]c2ccc(F)cc23)CC1	.	70.3	.	.	/	.	.	.
C[C@@H]1CN([C@@H](C)CO)C(=O)Cc2cc(NC(=O)Cn3cnnn3)ccc2O[C@H]1CN(C)Cc1ccc2c(c1)OCO2	/	55.6	/	/	.	.	.	.
O=C(C1CC1)N1CC[C@@H]2[C@H]1c1cc(Br)ccc1N[C@@H]2CO	/	88.0	/	/	/	.	.	.
O=C(COc1ccc2ccc(=O)oc2c1)N1CCN(c2ccc(F)cc2)CC1	.	54.9	.	.	.	.	.	.
O=C(Nc1ccccc1)N[C@@H]1CC[C@@H](CCn2cc(C3(O)CCCC3)nn2)O[C@H]1CO	/	.	/	/	.	/	/	/
O=C(Cc1ccccc1)N1CC[C@@H]2[C@H]1c1cc(Br)ccc1N[C@@H]2CO	/	86.2	/	/	.	.	.	.
COc1ccc(S(=O)(=O)Nc2ccc3c(c2)C(=O)N([C@@H](C)CO)C[C@@H](C)[C@H](CN(C)S(=O)(=O)c2ccc(Cl)cc2)O3)cc1	/	.	/	/	/	/	/	/
O=C(Nc1ccc2c(c1)[C@H]1C[C@@H](CC(=O)N3CCc4ccccc4C3)O[C@@H](CO)[C@H]1O2)c1cccnc1	/	42.5	/	/	.	.	.	.
O=C(C[C@@H]1CC[C@H](NS(=O)(=O)c2ccccc2)[C@@H](CO)O1)NCc1ccc(Cl)c(Cl)c1	/	.	/	/	.	/	/	/
COc1cc2c3cc1Oc1cc(ccc1O)C[C@@H]1c4c(cc(OC)c(O)c4Oc4cccc(c4)C[C@@H]3N(C)CC2)CC[N+]1(C)C	.	51.2	.	.	.	.	.	.
C#CCOCCOCCOCCNc1nc(N2CCN(C(=O)CCCCCCCCCCNC(=O)[C@H]([C@@H](C)CC)n3cc(CCCCN=C(N)N)nn3)CC2)nc(N2CCN(C(=O)CCCCCCCCCCNC(=O)[C@H](CO)n3cc(CCCCCN)nn3)CC2)n1	.	.	.	.	/	/	/	/
COc1ccc(Cn2ccc(=O)c(Cc3c(Cl)cccc3Cl)c2C)cc1	.	43.0	.	.	/	.	?	?
